Reference: PubChem BioAssay (NCATS)
Records with an inconclusive call do not appear. Calls of active or inactive are those of the source. Unless noted, calls follow the shape of the dose curve; as a rule, active = well fitted curve in either direction with a large enough effect (not every such curve was filed as active); inconclusive = small, poorly fitted or top-dose-only effect, or another doubt; inactive = flat fitted curve, though single readings scatter.

Experiments:
[1] = AP1 Signaling Pathway (AID 357); conditions: ME-180 AP-1-bla reporter, EGF-induced, beta-lactamase ratio, 5 h; at 17.2 µM (top of the series) unless noted;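 also: ME-180 reporter cells stimulated with EGF at its EC50 level; % is scaled to controls: 0 for no effect and ±100 for the full control effect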
Outline: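 First, ME-180 AP-1-bla cells were cultured overnight at 37 °C in low-serum Opti-MEM. Next, titrated compounds with EC50 EGF were incubated 5 hours. Finally, CCF4 was added for 2.5 hours and the 460/530 nm ratio recorded.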

[2] = NFAT Signaling Pathway (AID 444); conditions: Jurkat NFAT-bla M1, carbachol, beta-lactamase ratio, 5 h; at 17.2 µM (top of the series) unless noted;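 also: carbachol stimulus at about its EC50 of 1 µM final; % is scaled to controls: 0 for no effect and ±100 for the full control effect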
Outline: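 Jurkat cells carrying an NFAT-driven β-lactamase reporter and co-transfected muscarinic M1 receptor were treated with compound plus carbachol (1 uM final, an EC50 level) for 5 h at 37 °C. CCF4 loading followed for 1 h at RT; 460/530 nm ratio gave %activity.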

[3] = Stat Signaling Pathway (AID 446); conditions: ME-180 SIE beta-lactamase reporter, IL-6 stimulated, 5 h; at 17.2 µM (top of the series) unless noted;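 also: ME-180 cervical cancer cells given 40 pM IL-6 alongside compound; SIE-controlled beta-lactamase reporter measured as 460/530 nm FRET emission ratio; % is scaled to controls: 0 for no effect and ±100 for the full control effect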
Outline: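 Reporter line: ME-180 cervical carcinoma, SIE-beta-lactamase. Treatment: compound with 40 pM IL-6, 5 hrs, 37 C, in low-serum OPTI-MEM with 10 mM HEPES pH 7.3. Detection: 460/530 nm fluorescence.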

[4] = target: Glucocorticoid receptor (Homo sapiens) (UniProt P04150); test: GR-GFP Redistribution (AID 450;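 active = compounds whose dose series gives a full or clear partial fitted curve of increased nuclear translocation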; also: potency is read from the fitted curve at half-maximal effect)
Glucocorticoid receptor (Homo sapiens), sequence (P04150 whole entry, looked up): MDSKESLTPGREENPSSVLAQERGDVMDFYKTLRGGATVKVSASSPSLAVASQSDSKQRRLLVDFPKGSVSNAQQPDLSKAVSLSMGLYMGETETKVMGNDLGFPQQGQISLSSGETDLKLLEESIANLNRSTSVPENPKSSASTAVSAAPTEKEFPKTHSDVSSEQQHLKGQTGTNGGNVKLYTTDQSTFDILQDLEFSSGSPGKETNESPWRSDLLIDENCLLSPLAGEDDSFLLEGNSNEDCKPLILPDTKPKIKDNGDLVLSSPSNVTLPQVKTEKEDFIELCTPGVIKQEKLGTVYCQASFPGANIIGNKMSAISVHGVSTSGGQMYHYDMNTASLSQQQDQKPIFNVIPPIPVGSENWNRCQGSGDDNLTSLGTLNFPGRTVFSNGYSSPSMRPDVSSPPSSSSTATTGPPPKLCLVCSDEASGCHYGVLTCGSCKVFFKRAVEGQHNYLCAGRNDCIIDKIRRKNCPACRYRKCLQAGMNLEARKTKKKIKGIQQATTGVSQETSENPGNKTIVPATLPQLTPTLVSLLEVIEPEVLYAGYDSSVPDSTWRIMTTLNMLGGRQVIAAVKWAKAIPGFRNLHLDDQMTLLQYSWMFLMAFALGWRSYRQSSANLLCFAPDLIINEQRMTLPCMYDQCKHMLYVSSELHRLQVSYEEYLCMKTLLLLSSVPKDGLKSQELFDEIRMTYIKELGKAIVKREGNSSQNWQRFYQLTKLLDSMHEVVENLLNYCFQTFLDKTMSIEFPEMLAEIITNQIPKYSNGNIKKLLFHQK

CNC(=O)c1cc2ccccc2o1
inactive: activity change, negative = inhibition [1] 8.83% | activity change, negative = inhibition [2] -13.4% | activity, negative = inhibition [3] 2.75% | Potency [4] > 20.6 µM

CCCOc1ccc(/C(O)=C2/C(=O)C(=O)N(CCN3CCOCC3)C2c2ccccc2)cc1 (stereo not given)
inactive: activity change, negative = inhibition [1] -16.7% | activity change, negative = inhibition [2] 4.9% | activity, negative = inhibition [3] -4.33% | Potency [4] > 20.6 µM

Cc1ccc(C#N)c(SCc2cc3c(cc2Cl)OCO3)n1
inactive: activity change, negative = inhibition [1] 12.7% | activity change, negative = inhibition [2] -1.4% | activity, negative = inhibition [3] 4.71% | Potency [4] > 20.6 µM

CC(O)CNc1nc2c(c(=O)n(C)c(=O)n2C)n1Cc1cccc(C(F)(F)F)c1 (stereo not given)
inactive: activity change, negative = inhibition [1] -10.4% | activity change, negative = inhibition [2] 4.56% | activity, negative = inhibition [3] -0.279% | Potency [4] > 20.6 µM

CCc1cc(=O)oc2cc(C)c(CN3CCCCC3)c(O)c12
inactive: activity change, negative = inhibition [1] 7.78% | activity change, negative = inhibition [2] -13.9% | activity, negative = inhibition [3] -6.86% | Potency [4] > 20.6 µM

O=C1CC(C(=O)O)c2ccccc2N1 (stereo not given)
inactive: activity change, negative = inhibition [1] 2.72% | activity change, negative = inhibition [2] -1.33% | activity, negative = inhibition [3] 6.42% | Potency [4] > 20.6 µM

CCOC(=O)CC(C#N)c1cn(C)c2ccccc12 (stereo not given)
inactive: activity change, negative = inhibition [1] 8.21% | activity change, negative = inhibition [2] -8.09% | activity, negative = inhibition [3] 3.49% | Potency [4] > 20.6 µM

CC(Sc1nc(N2CCCCC2)c2c(c1C#N)CCCC2)C(=O)O (stereo not given)
inactive: activity change, negative = inhibition [1] -9.35% | activity change, negative = inhibition [2] -2.56% | activity, negative = inhibition [3] -20.5% | Potency [4] > 20.6 µM

CN1CCc2c(C#N)c(N3CCCCC3)nc(N3CCOCC3)c2C1
inactive: activity change, negative = inhibition [1] 1.28% | activity change, negative = inhibition [2] 20.7% | activity, negative = inhibition [3] 10.9% | Potency [4] > 20.6 µM

O=C1CC(c2ccco2)CC(O)=C1C=Nc1cc(Cl)ccc1O (stereo not given)
inactive: activity change, negative = inhibition [1] -23.8% | activity change, negative = inhibition [2] -1.32% | activity, negative = inhibition [3] -10.9% | Potency [4] > 20.6 µM

CCOC(=O)CCc1c(C)c(C#N)c2nc3ccccc3n2c1-n1ccnc1
inactive: activity change, negative = inhibition [1] -6.27% | activity change, negative = inhibition [2] 10% | activity, negative = inhibition [3] 14.7% | Potency [4] > 20.6 µM

CCOC(=O)COc1nc(N(C)C)nc(N(C)C)n1
inactive: activity change, negative = inhibition [1] 5.84% | activity change, negative = inhibition [2] -1.43% | activity, negative = inhibition [3] 8.42% | Potency [4] > 20.6 µM

COc1cccc(C(=O)N2CCN(S(=O)(=O)Cc3ccccc3)CC2)c1OC
inactive: activity change, negative = inhibition [1] 8.1% | activity change, negative = inhibition [2] 18.1% | activity, negative = inhibition [3] -3.28% | Potency [4] > 20.6 µM

COC(=O)C1C(=O)NCC1c1ccccc1 (stereo not given)
inactive: activity change, negative = inhibition [1] 9.38% | activity change, negative = inhibition [2] -1.78% | activity, negative = inhibition [3] 7.06% | Potency [4] > 20.6 µM

O=c1c2c3c(sc2nc2n1CCCS2)CCCC3
inactive: activity change, negative = inhibition [1] -22.8% | activity change, negative = inhibition [2] -17.4% | activity, negative = inhibition [3] 1.96% | Potency [4] > 20.6 µM

Cc1cccc(COc2ccc(/C(O)=C3\C(=O)C(=O)N(CCN(C)C)C3c3ccncc3)cc2)c1 (stereo not given)
inactive: activity change, negative = inhibition [1] 4.68% | activity change, negative = inhibition [2] 13.1% | activity, negative = inhibition [3] 2.96% | Potency [4] > 20.6 µM

CCOC(=O)C1=C(C)OC(N)=C(C#N)C1c1cc2ccccc2nc1N1CCCCC1 (stereo not given)
inactive: activity change, negative = inhibition [1] -11.2% | activity change, negative = inhibition [2] -20.1% | activity, negative = inhibition [3] 13.8% | Potency [4] > 20.6 µM

O=c1[nH]nc2n1CCCCC2
inactive: activity change, negative = inhibition [1] 13.2% | activity change, negative = inhibition [2] 9.36% | activity, negative = inhibition [3] 7.42% | Potency [4] > 20.6 µM

CCc1cc2c(=O)c(-c3cscn3)coc2cc1O
inactive: activity change, negative = inhibition [1] -3.15% | activity change, negative = inhibition [2] -8.09% | activity, negative = inhibition [3] -14.6% | Potency [4] > 20.6 µM

COc1cc(C)nc(Oc2ccc(OCCOc3ccc(C)cc3)nn2)n1
inactive: activity change, negative = inhibition [1] -8.32% | activity change, negative = inhibition [2] 5.08% | activity, negative = inhibition [3] -5.96% | Potency [4] > 20.6 µM

CC(=O)[C@@]1(O)CC[C@H]2[C@@H]3CCC4=CC(=O)CC[C@]4(C)[C@H]3[C@@H](O)C[C@@]21C
inactive: activity change, negative = inhibition [1] 3.13% | activity change, negative = inhibition [2] -20.8% | activity, negative = inhibition [3] 4.29%
active: Potency [4] 0.0133 µM

Cc1ccc(S(=O)(=O)/C(C#N)=C/c2c(N3CCN(C)CC3)nc3ccccn3c2=O)cc1
inactive: activity change, negative = inhibition [1] -12.9% | activity change, negative = inhibition [2] -5.08% | activity, negative = inhibition [3] 1.8% | Potency [4] > 20.6 µM

Cc1nc2n[nH]c(N)c2c2c1COC(C)(C)C2
inactive: activity change, negative = inhibition [1] 3.75% | activity change, negative = inhibition [2] -4.48% | activity, negative = inhibition [3] 3.57% | Potency [4] > 20.6 µM

N/C(CCCN1CCCCC1)=N/O
inactive: activity change, negative = inhibition [1] 14.3% | activity change, negative = inhibition [2] -3.1% | activity, negative = inhibition [3] -0.379% | Potency [4] > 20.6 µM

COCCN(C(=O)Nc1ccccc1)c1ccccc1C
inactive: activity change, negative = inhibition [1] -9.46% | activity change, negative = inhibition [2] -0.712% | activity, negative = inhibition [3] 6.32% | Potency [4] > 20.6 µM
